Article PMC9838217, “Structure of SALL4 zinc finger domain reveals link between AT-rich DNA binding and Okihiro syndrome”
Positions count from the first letter of the chain named.

Columns and labels:
Test in all cases: HT-SELEX; high values mean tight binding
Conditions in all cases: protein: recombinant; vector His6-GST; dsDNA, one strand shown
SALL4 ZFC4 WT (HT-SELEX) = target: T1, SALL4 ZFC4 WT (HT-SELEX) (Mus musculus, UniProt Q8BX22 870-940)
T1 sequence: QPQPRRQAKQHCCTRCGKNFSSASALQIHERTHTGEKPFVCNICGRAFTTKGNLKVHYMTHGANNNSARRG
Outline: (§1)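 DNA from a random library (1.5 µg in the first cycle, 200 ng afterwards) was incubated with purified recombinant mouse SALL4 zinc finger cluster 4, residues 870–940 (1 µg), for 10 min at room temperature in 100 µl buffer: 10 mM Tris–HCl pH 7.5, 50 mM NaCl, poly(dI-dC), DTT. Bound complexes were pulled down on Ni2+ beads, washed and PCR-amplified, and the selection was repeated for up to 6 cycles in triplicate. MiSeq reads were scanned for 6-mers, and binding signal is each canonical k-mer's read fraction as fold change over the initial random library.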

[1] = target: T2, SALL4 ZFC4 R900W (HT-SELEX) (Mus musculus, UniProt Q8BX22 870-940, R900W)
T2 sequence: T1 sequence with R31W
Outline: as §1

[2] = target: T3, SALL4 ZFC4 G921D (HT-SELEX) (Mus musculus, UniProt Q8BX22 870-940, G921D)
T3 sequence: T1 sequence with G52D
Outline: as §1

Sequence | binding signal (SALL4 ZFC4 WT (HT-SELEX)) [fold-change vs cycle 0] | binding signal [1] [fold-change vs cycle 0] | binding signal [2] [fold-change vs cycle 0]
TCCGAA | 0.618 ± 0.0382 | 0.692 ± 0.0361 | 0.791 ± 0.046
CGAGAC | 0.365 ± 0.0341 | 0.454 ± 0.0153 | 0.565 ± 0.0671
ATTTCA | 2.56 ± 0.117 | 1.87 ± 0.0758 | 1.7 ± 0.117
CTAACA | 1.32 ± 0.0481 | 1.48 ± 0.0428 | 1.41 ± 0.0893
CCTTCC | 0.487 ± 0.0167 | 0.593 ± 0.0214 | 0.661 ± 0.0352
TGCTAA | 1.16 ± 0.0453 | 1.24 ± 0.0475 | 1.21 ± 0.0656
ACCTCC | 0.552 ± 0.031 | 0.625 ± 0.0479 | 0.721 ± 0.0399
AGTCAC | 0.789 ± 0.043 | 0.9321 ± 0.00858 | 0.975 ± 0.0241
AGAAGG | 0.864 ± 0.0399 | 1.05 ± 0.055 | 0.997 ± 0.0501
GAAAGA | 1.32 ± 0.0648 | 1.52 ± 0.0726 | 1.36 ± 0.0863
CTTTCA | 1.3 ± 0.0524 | 1.47 ± 0.103 | 1.35 ± 0.102
CCGTAG | 0.35 ± 0.01 | 0.427 ± 0.0139 | 0.516 ± 0.0548
GATAGA | 1.32 ± 0.045 | 1.46 ± 0.0749 | 1.38 ± 0.128
ACCTAC | 0.796 ± 0.0505 | 0.908 ± 0.0415 | 0.957 ± 0.0179
CAAGAA | 1.26 ± 0.0324 | 1.43 ± 0.0703 | 1.35 ± 0.104
GACGAA | 0.609 ± 0.00641 | 0.72 ± 0.0219 | 0.7905 ± 0.00753
TCAAGA | 1.32 ± 0.0482 | 1.49 ± 0.0445 | 1.4 ± 0.0701
ATACTC | 1.45 ± 0.0421 | 1.5 ± 0.0712 | 1.44 ± 0.097
AATCGT | 1.18 ± 0.0336 | 1.21 ± 0.0227 | 1.23 ± 0.0244
ATCGAT | 1.23 ± 0.075 | 1.21 ± 0.0415 | 1.3 ± 0.0771

Sequence | binding signal (SALL4 ZFC4 WT (HT-SELEX)) [fold-change vs cycle 0] | binding signal [1] [fold-change vs cycle 0] | binding signal [2] [fold-change vs cycle 0]
AAGCTC | 0.631 ± 0.0495 | 0.76 ± 0.0539 | 0.866 ± 0.0327
AAGTAC | 1.23 ± 0.0679 | 1.37 ± 0.0898 | 1.31 ± 0.0947
CAGTGC | 0.318 ± 0.0186 | 0.355 ± 0.00797 | 0.491 ± 0.0442
CCGATA | 0.671 ± 0.053 | 0.717 ± 0.0449 | 0.816 ± 0.0546
GGTTTA | 1.2 ± 0.0627 | 1.28 ± 0.0514 | 1.24 ± 0.0515
GACTGA | 0.805 ± 0.0317 | 0.959 ± 0.0214 | 0.953 ± 0.0219
ACGAGA | 0.811 ± 0.0345 | 0.922 ± 0.0447 | 0.957 ± 0.0409
ACTTCC | 0.854 ± 0.0494 | 1.02 ± 0.0553 | 1.03 ± 0.0487
ACTTAC | 1.44 ± 0.0822 | 1.6 ± 0.106 | 1.47 ± 0.146
TCTCAA | 1.28 ± 0.029 | 1.413 ± 0.011 | 1.34 ± 0.061
GCTGAA | 0.582 ± 0.0146 | 0.67 ± 0.0322 | 0.774 ± 0.0356
ACCAAA | 1.09 ± 0.0301 | 1.17 ± 0.0218 | 1.18 ± 0.044
CTCCAC | 0.493 ± 0.0188 | 0.564 ± 0.0173 | 0.646 ± 0.0596
GTTTGA | 1.14 ± 0.0365 | 1.26 ± 0.0348 | 1.23 ± 0.0615
AAACTC | 1.19 ± 0.0627 | 1.3 ± 0.0461 | 1.28 ± 0.0858
AAGTTA | 2.21 ± 0.185 | 2.17 ± 0.193 | 1.9 ± 0.254
AGTTGG | 0.73 ± 0.0169 | 0.834 ± 0.0159 | 0.883 ± 0.0279
CTGGGA | 0.455 ± 0.0297 | 0.528 ± 0.00656 | 0.594 ± 0.0357
CCTGAG | 0.502 ± 0.0217 | 0.614 ± 0.0126 | 0.691 ± 0.0156
TCATAA | 3.28 ± 0.256 | 2.06 ± 0.0751 | 1.84 ± 0.154

Sequence | binding signal (SALL4 ZFC4 WT (HT-SELEX)) [fold-change vs cycle 0] | binding signal [1] [fold-change vs cycle 0] | binding signal [2] [fold-change vs cycle 0]
GACGTA | 0.666 ± 0.0264 | 0.752 ± 0.0315 | 0.823 ± 0.0398
CACCAC | 0.402 ± 0.0296 | 0.465 ± 0.0324 | 0.587 ± 0.0576
AATAGT | 1.96 ± 0.0795 | 1.94 ± 0.0794 | 1.77 ± 0.136
ACTGAC | 0.782 ± 0.026 | 0.909 ± 0.0341 | 0.934 ± 0.016
AGTCCA | 0.746 ± 0.0239 | 0.878 ± 0.0374 | 0.929 ± 0.0398
AGTGGG | 0.455 ± 0.0261 | 0.528 ± 0.0236 | 0.608 ± 0.0502
CACCCA | 0.431 ± 0.034 | 0.488 ± 0.0313 | 0.59 ± 0.0722
ATGCTG | 0.649 ± 0.0321 | 0.712 ± 0.0351 | 0.801 ± 0.0529
ATCGTG | 0.701 ± 0.0455 | 0.775 ± 0.0256 | 0.876 ± 0.0311
CGTTCC | 0.389 ± 0.0208 | 0.468 ± 0.0134 | 0.546 ± 0.0299
CCTCGA | 0.415 ± 0.0275 | 0.51 ± 0.0259 | 0.594 ± 0.0635
ATAGAT | 2.3 ± 0.159 | 2.05 ± 0.124 | 1.86 ± 0.167
CCCAAG | 0.456 ± 0.0184 | 0.532 ± 0.00725 | 0.619 ± 0.0423
CTCTGA | 0.812 ± 0.0446 | 0.948 ± 0.0551 | 0.993 ± 0.0433
AATCTA | 2.03 ± 0.138 | 2 ± 0.0814 | 1.8 ± 0.18
ACTGGA | 0.84 ± 0.022 | 0.993 ± 0.0196 | 1.01 ± 0.0605
ATCCAG | 0.851 ± 0.0326 | 0.955 ± 0.027 | 0.988 ± 0.0337
GAATTC | 1.29 ± 0.0387 | 1.38 ± 0.0509 | 1.33 ± 0.0652
AGTTCC | 0.848 ± 0.0309 | 0.972 ± 0.0535 | 0.98 ± 0.0319
GGTGAC | 0.454 ± 0.0238 | 0.526 ± 0.0318 | 0.642 ± 0.0609
